According to PubChem BioAssay (Tox21):
Inconclusive results are not listed. Active and inactive are the calls of the source. Unless noted, calls come from the whole dose curve; as a rule, active = well fitted curve in the direction sought with a large enough effect in the repeat runs; inconclusive = weak or mixed curves; inactive = no such curve, though single readings can be large; an effect the other way counts as inactive or inconclusive.

How the values were obtained:
[1] = qHTS assay for small molecules that induce genotoxicity in human embryonic kidney cells expressing luciferase-tagged ATAD5 (AID 651632); conditions: HEK293T ATAD5-luciferase induction, 16 h; series mostly up to 83.3 µM; note: nearly all actives have a fitted effect of over 15% in size; note: potency is the fitted concentration of half-maximal effect
Outline: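 ATAD5-luc HEK293T, 2,000 cells/well; cpd or DMSO pin-transferred; 16 hr, 37C/5% CO2; Amplite 30 min RT; luminescence.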

[2] = qHTS assay for small molecule agonists of the p53 signaling pathway - cell viability (AID 651633; calls by dose curve; note: nearly all actives have a fitted effect of over 30% in size; note: potency is the fitted concentration of half-maximal effect); conditions: p53RE-bla HCT-116 viability, ATP luminescence, 16 h; series mostly up to 83.3 µM
Outline: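 p53RE-bla cells, seeded at 4,000 per well and rested 5 h at 37 C/5% CO2, received compounds in DMSO for 16 h at 37 C. CellTiter-Glo was then added, and luminescence was read after 30 min at room temperature to gauge cytotoxicity.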

[3] = qHTS assay for small molecules that induce genotoxicity in human embryonic kidney cells expressing luciferase-tagged ATAD5 - cell viability (AID 651634; calls by dose curve; note: nearly all actives have a fitted effect of over 25% in size; note: potency is the fitted concentration of half-maximal effect); conditions: HEK293T ATAD5-luc cells viability, CellTiter-Fluor, 15.5 h; series mostly up to 83.3 µM
Outline: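 Fluorescence from CellTiter-Fluor, reporting protease activity within live cells, served as the viability read-out. HEK293T cells carrying luciferase-tagged ATAD5 had been treated with compound for 15.5 hr at 37C.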

[4] = qHTS assay for small molecule disruptors of the mitochondrial membrane potential - cell viability (AID 720634; calls by dose curve;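 note: human HepG2 liver cancer cells; nearly all actives have a fitted effect of over 20% in size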); conditions: HepG2 viability, ATP luminescence (CellTiter-Glo), 1 h; series mostly up to 83.2 µM
Outline: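 Cells: HepG2, 2,000/well, attached overnight. Compound 1 hr, 37 C/5% CO2. +m-MPI dye, +CellTiter-Glo 30 min RT. Readout: luminescence (ATP).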

[5] = qHTS assay to test for compound auto fluorescence at 590 nm (red) in HepG2 cells (AID 720674); conditions: HepG2 autofluorescence, red 540/590 nm, 1 h; series mostly up to 46 µM
Outline: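 Compound auto-fluorescence is scored relative to Rose Bengal sodium, measured at 540/590 nm in live HepG2 cultures after 1 hr compound contact (37 C, 5% CO2).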

[6] = qHTS assay to test for compound auto fluorescence at 535 nm (green) in HepG2 cells (AID 720675); conditions: green autofluorescence 485/535 nm, 1 h; series mostly up to 46 µM
[7] = qHTS assay to test for compound auto fluorescence at 590 nm (red) in HEK293 cells (AID 720679); conditions: red autofluorescence 540/590 nm; series mostly up to 46 µM
Outline: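 Intensity at 540nm excitation and 590nm emission is reported as Rose Bengal sodium-equivalent autofluorescence. Measurements followed overnight exposure (37C, 5% CO2) of HEK293 cells, 2,000 per well, to 23 nL compound.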

[8] = qHTS assay to test for compound auto fluorescence at 535 nm (green) in HEK293 cells (AID 720680); conditions: green autofluorescence 485/535 nm; series mostly up to 46 µM
[9] = qHTS assay to test for compound auto fluorescence at 460 nm (blue) in HEK293 cell free culture (AID 720681); conditions: cell-free medium, autofluorescence 405/460 nm (blue); series mostly up to 46 µM
Outline: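 Test compounds were pinned into cell-free culture medium (DMEM with 10% FBS) and fluorescence was read directly at Ex/Em 405/460 nm. Signals were expressed as fluorescence equivalents of triamterene, with DMSO vehicle as control.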

[10] = qHTS assay to test for compound auto fluorescence at 535 nm (green) in HEK293 cell free culture (AID 720682); conditions: cell-free medium, green autofluorescence 485/535 nm; series mostly up to 46 µM
Outline: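 Fluorescein serves as the green reference fluorophore; each compound's intrinsic emission at 535 nm (excitation 485 nm) is reported as an equivalent amount of that dye, measured in serum-containing DMEM without cells.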

[11] = qHTS assay to test for compound auto fluorescence at 590 nm (red) in HEK293 cell free culture (AID 720683); conditions: cell-free medium autofluorescence, Ex540/Em590 red; series mostly up to 46 µM
Outline: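 Tox21 10K library compounds were pinned into cell-free DMEM with 10% FBS and fluorescence was read at excitation 540 nm. Activity is expressed as Rose Bengal sodium equivalency.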

[12] = qHTS assay to test for compound auto fluorescence at 590 nm (red) in HepG2 cell free culture (AID 720684); conditions: cell-free medium autofluorescence, red 540/590 nm; series mostly up to 46 µM
Outline: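 Measured in medium alone (MEM containing 10% FBS) following pintool addition of compound; emission at 590 nm with 540 nm excitation, referenced to Rose Bengal sodium.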

[13] = qHTS assay to test for compound auto fluorescence at 460 nm (blue) in HepG2 cell free culture (AID 720685); conditions: Cell-free culture medium, blue autofluorescence 405/460 nm; series mostly up to 46 µM
Outline: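 Compound (23 nL) or DMSO pinned into cell-free MEM with 10% FBS; blue fluorescence read at 405/460 nm excitation/emission, expressed as auto-fluorescence equivalency to triamterene.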

[14] = qHTS assay to test for compound auto fluorescence at 535 nm (green) in HepG2 cell free culture (AID 720686); conditions: Cell-free medium, green autofluorescence 485/535 nm; series mostly up to 46 µM
[15] = qHTS assay to test for compound auto fluorescence at 460 nm (blue) in HepG2 cells (AID 720687); conditions: autofluorescence 405/460 nm, 1 h; series mostly up to 46 µM
Outline: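 Cells (2,000/well in MEM with 10% FBS) attached overnight at 37 C, then were exposed to compound or DMSO for 1 hr at 37 C, 5% CO2. Fluorescence read at Ex/Em 405/460 nm, expressed as triamterene-equivalent signal.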

[16] = target: Glucocorticoid receptor (Homo sapiens) (UniProt P04150); assay: qHTS assay to identify small molecule agonists of the glucocorticoid receptor (GR) signaling pathway (AID 720691; active = well fitted activation curve with a large enough effect in the signal ratio in the repeat runs, not every such curve was filed as active; the % refers to the signal ratio); conditions: GR-bla HeLa, beta-lactamase reporter ratio, 18 h; activation: at 62.4 µM (top of the series)
Chain of Glucocorticoid receptor (Homo sapiens) (P04150 whole entry, looked up): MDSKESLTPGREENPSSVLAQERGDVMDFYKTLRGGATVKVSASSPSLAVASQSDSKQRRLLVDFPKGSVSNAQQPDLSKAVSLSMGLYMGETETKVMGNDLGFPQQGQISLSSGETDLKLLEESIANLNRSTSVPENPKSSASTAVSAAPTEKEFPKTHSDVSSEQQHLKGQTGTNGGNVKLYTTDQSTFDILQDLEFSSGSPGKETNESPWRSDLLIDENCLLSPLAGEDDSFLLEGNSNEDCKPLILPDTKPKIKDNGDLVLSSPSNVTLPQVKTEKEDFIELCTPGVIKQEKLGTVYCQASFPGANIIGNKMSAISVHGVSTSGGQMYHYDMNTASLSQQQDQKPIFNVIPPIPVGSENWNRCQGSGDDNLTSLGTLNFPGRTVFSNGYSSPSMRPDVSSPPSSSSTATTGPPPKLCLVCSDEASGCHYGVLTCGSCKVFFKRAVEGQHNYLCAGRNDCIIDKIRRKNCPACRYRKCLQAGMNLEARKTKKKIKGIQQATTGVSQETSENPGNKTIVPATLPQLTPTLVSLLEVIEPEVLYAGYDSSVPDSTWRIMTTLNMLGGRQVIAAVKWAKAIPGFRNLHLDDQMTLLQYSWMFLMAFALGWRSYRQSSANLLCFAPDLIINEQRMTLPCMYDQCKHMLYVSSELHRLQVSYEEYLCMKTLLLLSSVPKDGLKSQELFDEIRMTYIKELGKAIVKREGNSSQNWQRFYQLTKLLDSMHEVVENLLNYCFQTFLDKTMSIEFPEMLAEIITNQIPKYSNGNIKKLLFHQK
Outline: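 Fluorescence intensity from LiveBLAzer B/G FRET substrate (2 h, room temperature) reports beta-lactamase expression driven by the glucocorticoid response element in GR-bla HeLa cells after 18 h compound exposure at 37 C.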

[17] = qHTS assay to test for compound auto fluorescence at 460 nm (blue) in HEK293 cells (AID 720678); conditions: blue autofluorescence 405/460 nm; series mostly up to 46 µM
Outline: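 HEK293, 2,000 cells/well, 10% dialyzed FBS; attach 4-5 hr 37C; pin compound or DMSO; o/n 37C/5% CO2; fluorescence 405/460 nm; triamterene-equivalent units.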

[18] = target: Glucocorticoid receptor (Homo sapiens) (UniProt P04150); assay: qHTS assay to identify small molecule antagonists of the glucocorticoid receptor (GR) signaling pathway (AID 720692; active = well fitted inhibition curve with a large enough effect in the signal ratio in the repeat runs, not every such curve was filed as active; the % refers to the signal ratio; note: potency is the fitted concentration of half-maximal effect); conditions: GR-bla HeLa, beta-lactamase FRET ratio, dexamethasone-stimulated, 18 h; series mostly up to 58.5 µM
Outline: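 HeLa GR-bla cells; cmpd + dex 5 nM final, 18 h 37 C; LiveBLAzer B/G FRET substrate 2 h RT; fluorescence intensity read. Antagonist mode, qHTS.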

[19] = qHTS assay for small molecule disruptors of the mitochondrial membrane potential (AID 720635); conditions: HepG2 mitochondrial membrane potential, Mito-MPS dye ratio; series mostly up to 83.2 µM; note: potency is the fitted concentration of half-maximal effect
Outline: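 HepG2 cells (2,000/well) attached overnight at 37C, then took compound for 1 hr at 37C, 5% CO2. Mito-MPS dye was added for 30 min; fluorescence was read at 490/535 nm (monomers) and 540/590 nm (aggregates).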

Measured: Potency

NNc1nnc(Cc2ccncc2)c2ccccc12
not listed: [17] | [18] | [19]
inactive: all other assays above

CC(C)(C)NCC(O)c1ccc(O)c(CO)n1 (stereo not drawn)
not listed: [19]
inactive: all other assays above

CO/N=C(\C(=O)N[C@@H]1C(=O)N2C(C(=O)O)=C(CSc3nnnn3C)CS[C@H]12)c1csc(N)n1
not listed: [19]
inactive: all other assays above

FC(F)(F)C(F)(F)C(F)(F)C(F)(F)C(F)(F)C(F)(F)F
not listed: [19]
inactive: all other assays above

CCN(CC)CCOc1ccccc1OC
not listed: [6] | [18] | [19]
inactive: all other assays above

O=C(O)CC/C=C\CC[C@@H]1[C@@H](N2CCCCC2)[C@@H](O)C[C@@H]1OCc1ccc(-c2ccccc2)cc1
not listed: [13] | [19]
inactive: all other assays above

NS(=O)(=O)c1cc2c(cc1Cl)NC(Cc1ccccc1)NS2(=O)=O (stereo not drawn)
not listed: [13] | [19]
inactive: all other assays above

C[C@]12CC[C@@H]3c4ccc(O)cc4CC[C@H]3[C@@H]1CC[C@@H]2OP(=O)(O)O
not listed: [16] | [17] | [18] | [19]
inactive: all other assays above

C/C1=C2N=C(/C=C3N=C(/C(C)=C4\[N-]C(C(CC(N)=O)C4(C)CCC(=O)NCC(C)OP(=O)([O-])OC4C(CO)OC(n5cnc6cc(C)c(C)cc65)C4O)C4(C)N=C1C(CCC(N)=O)C4(C)CC(N)=O)C(CCC(N)=O)C\3(C)C)C(CCC(N)=O)C/2(C)CC(N)=O.[CH3-].[Co+3] (stereo not drawn)
active: [3] 23.7 µM
not listed: [19]
inactive: all other assays above

CC(C)(S)[C@@H](N)C(=O)O
not listed: [17] | [18] | [19]
inactive: all other assays above

CC1(C)C(\C=C/C=C\C=C/C=C2/N(CCCCS(=O)(=O)O)c3ccc4ccccc4c3C2(C)C)=[N+](CCCCS(=O)(=O)[O-])c2ccc3ccccc3c21
not listed: [3] | [18] | [19]
inactive: all other assays above

CCCCCCC(=O)O[C@H]1CC[C@H]2[C@@H]3CCc4cc(O)ccc4[C@H]3CC[C@]12C
active: [19] 11.9 µM | [18] 7.56 µM
not listed: [2] | [16]
inactive: all other assays above

CN[C@H]1CCc2cc(OC)c(OC)c(OC)c2-c2ccc(OC)c(=O)cc21
active: [1] 0.237 µM | [19] 0.335 µM
not listed: [3] | [18]
inactive: all other assays above

C=C[C@]1(C)C[C@@H](OC(=O)CSC(C)(C)CNC(=O)[C@H](N)C(C)C)[C@]2(C)[C@H](C)CC[C@]3(CCC(=O)[C@H]32)[C@@H](C)[C@@H]1O
not listed: [3] | [19]
inactive: all other assays above

CCC(=O)OCC(=O)[C@@]1(OC(=O)CC)[C@@H](C)C[C@H]2[C@@H]3CCC4=CC(=O)C=C[C@]4(C)[C@@]3(F)[C@@H](O)C[C@@]21C
active: [19] 23.7 µM
not listed: [2] | [16] | [18]
inactive: all other assays above

CCCC1([C@H](O)C/C=C/[C@H]2[C@H](O)CC(=O)[C@@H]2CCCCCCC(=O)OC)CCC1
active: [2] 29.8 µM
not listed: [3] | [4] | [18] | [19]
inactive: all other assays above

CCN(CC)Cc1cc(Nc2ccnc3cc(Cl)ccc23)ccc1O
not listed: [3]
inactive: all other assays above

CN1CCN(C(c2ccccc2)c2ccc(Cl)cc2)CC1 (stereo not drawn)
not listed: [3] | [19]
inactive: all other assays above

NCCC(=O)[N-][C@@H](Cc1cnc[nH]1)C(=O)O.[Zn]
not listed: [2] | [16] | [18]
inactive: all other assays above
